# Data: PubChem BioAssay AID2025 (NMMLSC, 2009)
# The campaign covered roughly 330,000 compounds. About 980 (0.3%) were called active. The sample as a whole holds a higher share of actives than the screen did. Values without a mark were called inactive.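 Rule for the calls: active = percent response vs DMSO below 50%; inconclusive = fewer than 70 events counted for the yeast strain; inactive = the rest.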
# Test: compounds altering RPL19A-GFP fluorescence, TOR branch – cell-based, S. cerevisiae, multiplex flow cytometry, MLPCN, primary screen (AID 2025);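 note: median channel GFP fluorescence of the barcoded RPL19A-GFP strain; ratio of sample median GFP to plate DMSO average so 100% = DMSO; lower means less RPL19A-GFP as with rapamycin TOR inhibition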
# Conditions: S. cerevisiae RPL19A-GFP strain, 3 h, at 10 µM, stronger effect = lower value
row,SMILES,percent response vs DMSO
1,Cc1oc(-c2ccccc2F)nc1CS(=O)CC(=O)NCCN1CCCCC1C (stereo unspecified),100%
2,CCOc1ncccc1C(=O)OCC(=O)NC1CC1,99.9%
3,CC1(c2ccc3ccccc3c2)NC(=O)NC1=O (stereo unspecified),105%
4,Cc1cc(C)cc(N(CC(=O)NC2CCCC2)C(=O)CCC(=O)Nc2nccs2)c1,103%
5,O=C(Cn1[nH]c(=O)c2ccccc2c1=O)Nc1cccc(-c2nnc3n2CCCCC3)c1,17.9% [may fluoresce violet] (active)
6,CC(=O)Nc1ccc(NC(=O)CC2CCCC2)cc1,42.2% [may fluoresce violet] (active)
7,C=CCN(CC=C)S(=O)(=O)c1ccc(C(=O)Nc2nc3c(s2)CCc2ccccc2-3)cc1,103%
8,Cc1nccn1CC(=O)N/N=C/c1ccc(O)c(O)c1,103%
9,O=C(CC(n1cncn1)C(Cl)(Cl)Cl)c1ccc([N+](=O)[O-])cc1 (stereo unspecified),104%
10,Cc1cccc(NC(=O)Cn2c(=O)n(Cc3ccccc3)c(=O)c3c(C)c(C)sc32)c1,104%
11,CCOC(=O)c1c(CN(C)C)n(-c2ccccc2)c2cc(Br)c(O)cc12,98%
12,Cc1cc(=O)oc2c(C)c(OCC(=O)NCCN3CCOCC3)ccc12,97.4%
13,CN(CCc1cnn(C)c1)Cc1cn(C)nc1-c1ccccc1F,96.2%
14,COCCNC(=O)Nc1ccc2nc(-c3ccco3)c(-c3ccco3)nc2c1,23.4% [may fluoresce violet] (active)
15,O=C(C[C@H]1C/C=C\C[C@@H](NC(=O)OCC2c3ccccc3-c3ccccc32)C(=O)O[C@@H](c2ccccc2)CNC1=O)N[C@H](CO)Cc1ccccc1,101%
16,CC(C)c1ccc(C2C(C#N)=C(N)Oc3c2oc(CO)cc3=O)cc1 (stereo unspecified),44% [may fluoresce violet] (active)
17,O=C(CCS(=O)(=O)c1ccc2c(c1)NC(=O)CS2)NCc1ccccc1Cl,100%
18,O=C(NCc1ccncc1)C1CCN(C(=O)c2cccc(Cl)c2)CC1,42.1% [may fluoresce violet] (active)
19,Cc1ccc(-c2csc(NC(=O)Cn3[nH]c(=O)c4ccccc4c3=O)n2)cc1,103%
20,Cc1c(C#N)c(NC(=O)c2ccccc2)n(Cc2ccccc2)c1C,92.3%
21,COc1ccccc1CN1CCCC(N2CCN(c3ccc(F)cc3)CC2)C1 (stereo unspecified),30.8% [may fluoresce violet] (active)
22,CC(=O)C12CC(C)=C(C)CC1CC1C3CCC4=CC(=O)CCC4(C)C3CCC12C (stereo unspecified),99.3%

row,SMILES,percent response vs DMSO
1,CCCCC(CC)CNC(=O)C(=O)C1C(=O)Nc2ccccc21 (stereo unspecified),96.8%
2,O=C(CN1C(=O)COc2ccc(Cl)cc21)N1CCOCC1,101%
3,O=C(O)CSc1nccc2ccccc12,102%
4,O=C(N/N=C/c1ccc(Cl)c(Cl)c1)c1ccc2nc[nH]c2c1,99.3%
5,O=C(CC(NS(=O)(=O)c1ccc(Cl)cc1)c1ccco1)NC1CCCC1 (stereo unspecified),96.4%
6,O=C(CSc1ccccn1)Nc1nc2c(ccc3ccccc32)s1,106%
7,CC(Oc1cc2oc(=O)c3c(c2cc1Cl)CCCC3)C(=O)NCc1ccncc1 (stereo unspecified),14.1% [may fluoresce violet] (active)
8,Cc1c2cnn(CC(=O)NCc3ccccn3)c(=O)c2c(C)n1Cc1ccc(Cl)cc1,28.5% [may fluoresce violet] (active)
9,Cc1ccc(Cn2c(C)c3cnn(CC(=O)NCc4ccccn4)c(=O)c3c2C)cc1,99.3%
10,CCOC(=O)C1CCN(C(=O)CN2C(=O)c3cccnc3Oc3ccc(C)cc32)CC1,97.7%
11,O=C(CNC(=O)c1ccccc1)Oc1ccc([N+](=O)[O-])cc1,103%
12,CC(C)CCN1CCN=C1N(C)C,99.1%
13,COCC(C)OC(=O)c1c(N)n(CCCN2CCOCC2)c2nc3ccccc3nc12 (stereo unspecified),27% [may fluoresce violet] (active)
14,CCOC(=O)C1CCCN(C(=O)CSc2nnc3nc(C)cc(C)n23)C1 (stereo unspecified),93.7%
15,Cc1c(NC(=O)Nc2cccc([N+](=O)[O-])c2)c(=O)n(-c2ccccc2)n1C,102%
16,Cc1cccc(NC(=S)NCc2ccc3[nH]c4c(c3c2)CCCC4)c1,105%
17,O=C(c1ccccc1)N1CCN(c2ccc([N+](=O)[O-])c(NCc3ccco3)c2)CC1,98.5%
18,O=C(COc1ccc2c(c1)CCC2)N1CCN(c2ccc(F)cc2)CC1,95.3%
19,Oc1ccc2ccc3cccc[n+]3c2c1,100%
20,COC(=O)C1=C(N)Oc2c(oc(CO)cc2=O)C1c1c(F)cccc1Cl (stereo unspecified),103%
21,COc1ccc(CN2CCCC(C(=O)c3ccc(Cl)cc3)C2)cc1Cn1cncn1 (stereo unspecified),105%
22,CC(=O)c1ccc(N2CCN(C(=O)CCNC(=O)Cn3ccc4ccccc4c3=O)CC2)cc1,104%

row,SMILES,percent response vs DMSO
1,CCOC(=O)N1CCC(N(CCOC)C(=O)Nc2ccc(C)c(C)c2)CC1,89.6%
2,CCOC(=O)C1CCCCN1Cc1ccc(OC)c(OC)c1OC (stereo unspecified),94.8%
3,CCOc1ncccc1C(=O)OCc1cn2cc(Cl)ccc2n1,45.3% [may fluoresce violet] (active)
4,O=C(c1cccc(Cl)c1)N1CCN(Cc2ccccc2)CC1,103%
5,CN(CCCNC(=O)CN1C(=O)CC(C)(C)S(=O)(=O)c2ccccc21)C1CCCCC1,91.3%
6,NC(=O)C1CCN(CC(O)CSc2ccc(F)cc2)CC1 (stereo unspecified),99.8%
7,O=C(Nc1cc2c3c(c1)CC(=O)N3CCC2)c1ccccc1F,43.6% [may fluoresce violet] (active)
8,CCCOc1ccc(-c2c(C(=O)N/N=C/c3ccco3)nnn2-c2nonc2N)cc1,99.2%
9,O=C(NCc1ccccc1Cl)C1CCN(S(=O)(=O)N2CCOCC2)CC1,91%
10,Cc1cccc(N2CCN(C(=O)CN(C)S(=O)(=O)c3ccc4c(c3)CCC(=O)N4)CC2)c1C,99.3%
11,O=C1CN(C(=O)COC(=O)c2cnc(Cl)c(Cl)c2)c2ccccc2N1,18.6% [may fluoresce violet] (active)
12,CCOC(=O)c1nnn(-c2nonc2-n2cccc2)c1CN1CCOCC1,95.3%
13,CCOc1ccc(Br)cc1S(=O)(=O)Nc1ccc(C(=O)OC(C)C(=O)N(C)c2ccccc2)cc1 (stereo unspecified),99.2%
14,CCC(c1nnnn1Cc1ccccc1)N(Cc1cc2cc(OC)ccc2[nH]c1=O)CC1CCCO1 (stereo unspecified),94.8%
15,NC(=O)c1nsc(C(=O)N(CCCN2CCOCC2)C(C(=O)NC2CCCCC2)c2ccc(Cl)cc2)c1N (stereo unspecified),38% [may fluoresce violet] (active)
16,O=C(CCS(=O)(=O)c1cccc2nonc12)NCCc1ccccc1Cl,104%
17,CCCc1ccc(-c2c(C)sc(NC(=O)c3ccnn3C)c2C#N)cc1,98%
18,COc1ccc(CN(Cc2ccco2)S(=O)(=O)c2ccc(S(=O)(=O)N3CCCC3)cc2)cc1,107%
19,Cn1ccs/c1=N\S(=O)(=O)c1ccc(C(C)(C)C)cc1,43.3% [may fluoresce violet] (active)
20,O=C(C1CCCO1)N(c1ccc(F)cc1)C1C=CS(=O)(=O)C1 (stereo unspecified),97.9%
21,Clc1c(OCCCn2ccnc2)ccc2ccccc12,99.7%
22,COc1cc(SC)ccc1C(=O)NNC(=O)C1COc2ccccc2O1 (stereo unspecified),95%

row,SMILES,percent response vs DMSO
1,COc1ccccc1/C=C/C(=O)OCC(=O)NC1CCCCCC1,96.2%
2,CC(=O)Nc1ccccc1C(=O)C(=O)Nc1ccc(F)cc1,105%
3,O=C(CCC(=O)c1ccccc1)NCc1cccc(C(F)(F)F)c1,98.9%
4,Cc1cc(N2CCOCC2)nc2ccc(NC(=S)N3CCN(Cc4ccccc4)CC3)cc12,105%
5,COc1ccc(S(=O)(=O)NC(C)C(=O)NCc2ccncc2)cc1Cl (stereo unspecified),99.9%
6,COc1ccc(NC(=O)CN(C)C(=O)CC2CCCCC2)cc1,96.3%
7,O=C(CS(=O)(=O)c1cn(Cc2ccc(Cl)cc2)c2ccccc12)N1CCOCC1,91.2%
8,CCn1cc(C(=O)OCC(=O)Nc2cccc(C)c2)c(=O)c2ccc(C)nc21,96.6%
9,CCC(=O)Nc1ccc(C(=O)N2CCN(C(=O)c3ccco3)CC2)cc1,94.2%
10,COc1ccc(CN2CC(C(=O)NC3CCCCC3)CC2=O)cc1 (stereo unspecified),99.4%
11,O=C(O)c1ccc(COc2c(F)c(F)cc(F)c2F)o1,97%
12,O=C(CSc1ncccn1)NCCc1ccccc1,99.8%
13,Cc1c(C)n2c(SCC(=O)NC3CCCC3)nnc2[nH]c1=O,88%
14,CC(=O)O[C@]1(C(C)=O)CC[C@H]2[C@@H]3C=C(C)C4=CC(=O)CC[C@]4(C)[C@H]3CC[C@@]21C,33% [may fluoresce violet] (active)
15,COc1cccc(N=c2oc3c(C)ncc(CO)c3cc2C(N)=O)c1,95%
16,FC(F)(F)Oc1ccc(-c2cn3cccnc3n2)cc1,30.4% [may fluoresce violet] (active)
17,Nc1c(-c2ccccc2)nnn1Cc1ccccc1,93.1%
18,CCCCNC(=O)c1cn(CC)c2cc(N3CCN(C(=O)c4ccco4)CC3)c(F)cc2c1=O,95.5%
19,COc1ccccc1NC(=S)N1CCN(c2ccc(F)cc2)CC1,106%
20,C=CCNC(=O)C12CC3CC(C1)CC(C(=O)NCC=C)(C3)C2,98.2%
